An excerpt weighted towards active compounds, which were near 8.9% of everything screened.
MCF10A rereplic = A quantitative high throughput screen for small molecules that induce DNA re-replication in MCF 10a normal breast cells. AID 624296, 2012. Potency, µM (titrated, usually from 46.1 µM), usual class: activators. 350,000 tested, 2.9% active. MCF 10A DNA re-replication, Hoechst nuclear intensity, 48 h; further: nearly all actives have a fitted effect of over 50% in size
KB-3-1 cytotox = qHTS assay for MDR1-selective chemotherapeutics: Primary screen using the parental adenocarcinoma cell KB-3-1 | KB-3-1 viability, CellTiter-Glo ATP luminescence, 72 h | Potency, µM (doses to about 46.1 µM), most hits filed as cytotoxic | 400,000 tested, 1.4% active | AID 1347075, 2019; further: nearly all actives have a fitted effect of over 60% in size
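Parental KB-3-1 viability, qHTS format: 72 h compound exposure, 37 °C; CellTiter-Glo; media-only wells and DMSO plates as controls; concentration-effect fits on corrected data.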
DRD3 antagonist = qHTS of D3 Dopamine Receptor Antagonist: qHTS; AID 652054, 2013; max response, negative = inhibition, %; D(3) dopamine receptor (Homo sapiens), P35462; 360,000 tested, 2.5% active; D3R cells, DiscoveRx beta-arrestin luminescence, antagonist mode; active compounds read low; in the data active means max response below about -50%; inconclusive means no clear call, values can overlap the other calls
Target sequence (P35462 whole entry, looked up): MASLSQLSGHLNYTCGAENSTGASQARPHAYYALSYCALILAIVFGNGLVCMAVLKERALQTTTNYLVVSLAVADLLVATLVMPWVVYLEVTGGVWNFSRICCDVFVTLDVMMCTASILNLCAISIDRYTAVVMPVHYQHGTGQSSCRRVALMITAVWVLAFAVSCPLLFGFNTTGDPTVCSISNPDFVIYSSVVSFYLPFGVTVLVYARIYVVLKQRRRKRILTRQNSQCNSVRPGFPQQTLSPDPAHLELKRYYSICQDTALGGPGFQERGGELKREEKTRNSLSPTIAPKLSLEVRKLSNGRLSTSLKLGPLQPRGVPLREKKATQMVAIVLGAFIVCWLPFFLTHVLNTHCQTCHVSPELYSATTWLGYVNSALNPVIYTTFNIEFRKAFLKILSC
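Cells expressing the human receptor were seeded at 1500 cells/well, incubated overnight at 37 degrees C in 5% CO2, then exposed to library compounds with dopamine controls for 90 minutes at 37 degrees C before luminescent detection.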
SW480 rerep = A quantitative high throughput screen for small molecules that induce DNA re-replication in SW480 colon adenocarcinoma cells; SW480 DNA re-replication, Hoechst DNA content imaging, 48 h; Potency, µM (series often up to 46.1 µM), most hits filed as activators; 340,000 tested, 1.8% active; AID 624297, 2012; further: nearly all actives have a fitted effect of over 55% in size
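SW480 cells exposed to compounds for 48 hr at 37 C, 5% CO2, then Hoechst-stained 40 min. Nuclear DNA content imaged by fluorescence scanning (405 nm excitation, 500-530 nm emission); re-replication scored as increased high-intensity nuclei.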
KB-V1 MDR tox = qHTS assay for MDR1-selective chemotherapeutics: Primary screen using the drug-selected MDR subline cells KB-V1; KB-V1 MDR cells viability, CellTiter-Glo, 72 h; Potency, µM (highest dose often 46.1 µM), usual class: cytotoxic; 400,000 tested, 3.4% active; AID 1347076, 2019; further: nearly all actives have a fitted effect of over 60% in size
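KB-V1 MDR subline cells in DMEM (phenol-red free, 10% FBS) exposed to compounds in qHTS concentration series for 72 h at 37 degrees C. Viability read by CellTiter-Glo luminescence; concentration-effect curves fitted after normalization and correction.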
DRD3 agonist = qHTS of D3 Dopamine Receptor Agonist: qHTS. D3R DiscoveRx beta-arrestin cells, luminescence, 90 min. 410,000 tested, 0.58% active. max activation, %. D(3) dopamine receptor (Homo sapiens), P35462; in the data active means max activation above about 30%
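Agonist-mode cell screen: cells plated at 1500/well and incubated overnight at 37 °C, then exposed to library compounds for 90 min at 37 °C. Detection reagent was added for 30–60 min at room temperature, and luminescence was read.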
Each line names hits and unclear results; the compound was inactive in the other large screens. Unless noted, the call rests on the fitted dose curve; in most records, active means well fitted curve in the direction sought with a large enough effect; inconclusive means small, poorly fitted or top-dose-only effect, or another doubt; inactive means no such curve, though single readings can be large; an effect the other way counts as inactive or inconclusive.

COc1ccc(N2CCN(C3CCCN(Cc4cccc(C)c4)C3)CC2)cc1 (configuration not stated)	KB-3-1 cytotox inconclusive
O=[N+]([O-])c1ccccc1OCCCn1cnc2ccccc21	KB-V1 MDR tox 7.31µM
Cc1n[nH]c(=S)n(NC(=O)CC(=O)Nn2c(=S)[nH]nc(C)c2=O)c1=O	DRD3 antagonist -86
CC(C)(C)C1CCc2onc(C(=O)Nc3ccc4c(c3)OCO4)c2C1 (configuration not stated)	MCF10A rereplic inconclusive
Cc1cc(C)cc(-n2ccn(CC(=O)Nc3ccccc3F)c(=O)c2=O)c1	none (no result: MCF10A rereplic, KB-3-1 cytotox, DRD3 antagonist, SW480 rerep, KB-V1 MDR tox)
Cc1nn(-c2ccccc2)c(=S)n1-c1ccccc1	none
O=C(CSc1nnc(CNc2ccc(F)cc2)o1)N1c2ccccc2Sc2ccccc21	KB-3-1 cytotox inconclusive, KB-V1 MDR tox 3.26µM
CN(Cc1ccccc1)CC(O)COc1ccc(CNCc2nccn2C)cc1 (configuration not stated)	MCF10A rereplic inconclusive
COc1oc(C(=O)NC2CCCCC2)c(-c2ccc(Cl)cc2)c1S(=O)(=O)c1ccccc1	KB-3-1 cytotox inconclusive, SW480 rerep inconclusive, KB-V1 MDR tox 4.6µM
O=C(CSc1ncccc1-c1nc2ccccc2[nH]1)Nc1ccc2c(c1)OCCO2	KB-V1 MDR tox 9.2µM
Cc1ccc(OCc2ccc(C(=O)NN)o2)c([N+](=O)[O-])c1	SW480 rerep inconclusive
CC(C)CC(=O)NC(c1cccs1)c1ccc2cccnc2c1O (configuration not stated)	MCF10A rereplic inconclusive, KB-3-1 cytotox inconclusive, SW480 rerep 0.82µM
Cc1ccc(/C=C/C(=O)N2CCCN(C(=O)/C=C/c3ccc(C)cc3)CC2)cc1	MCF10A rereplic inconclusive, DRD3 antagonist -58.5, KB-V1 MDR tox inconclusive
CC(C)(C)OC(=O)N1CCC(c2c(C(=O)N3CCN(C(=O)c4ccco4)CC3)cnn2-c2ccccc2)CC1	none (no result: MCF10A rereplic, DRD3 antagonist, SW480 rerep)
CCOC(=O)c1[nH]ncc1CN1CCCC(C(=O)c2cc(Cl)ccc2OC)C1 (configuration not stated)	DRD3 antagonist -102
CCCS(=O)(=O)c1c(S(=O)(=O)CCC)c2c(C)cccn2c1C(=O)N/N=C/c1cc(O)cc(O)c1	MCF10A rereplic inconclusive, KB-3-1 cytotox inconclusive, SW480 rerep 6.51µM
CSc1nn(CC(=O)Nc2ccc(C)cc2C)c(N)c1S(=O)(=O)c1ccc(Cl)cc1	none (no result: MCF10A rereplic, DRD3 antagonist, SW480 rerep)
CCOc1ccc(-c2c[n+]3c(n2-c2ccccc2)CCCCC3)cc1	KB-3-1 cytotox 5.8µM, KB-V1 MDR tox inconclusive
COc1ccc(OC)c(CNc2ncnc3onc(-c4ccc(Cl)cc4)c23)c1	KB-3-1 cytotox 5.8µM, KB-V1 MDR tox 8.2µM (no result: MCF10A rereplic, DRD3 antagonist, SW480 rerep)
COc1ccc(C(=O)NCC(c2ccccc2)c2ccccc2)cc1S(=O)(=O)N1CCOCC1	KB-V1 MDR tox 8.2µM
CCC(COC)NCc1cn(-c2ccc(OC)cc2)nc1-c1cccc(F)c1 (configuration not stated)	SW480 rerep inconclusive, KB-V1 MDR tox 5.17µM
COc1ccccc1CNC(=O)Cn1ncn2c(cc3sccc32)c1=O	none (no result: MCF10A rereplic, DRD3 antagonist, SW480 rerep)
Cc1ccccc1-n1c(-c2ccc(Cl)cc2)cnc1SCC(=O)NC1CCS(=O)(=O)C1 (configuration not stated)	KB-V1 MDR tox 18.4µM
N[C@H](CC(=O)O)C(=O)O	none (no result: KB-3-1 cytotox, DRD3 antagonist, KB-V1 MDR tox)
CCOC(=O)C(C(=O)Nc1ccc(C)cc1)C1CCCCC1 (configuration not stated)	KB-3-1 cytotox 23µM, SW480 rerep inconclusive, KB-V1 MDR tox 9.2µM
CC1CC(NC(=O)c2c(O)nc3ccccn3c2=O)CC(C)(C)C1 (configuration not stated)	KB-V1 MDR tox 20.6µM
Cc1c(O)ccc(NS(=O)(=O)c2ccccc2)c1C	none
O=C(CCl)Nc1c2c(nn1-c1ccccc1)CSC2	MCF10A rereplic inconclusive, KB-3-1 cytotox inconclusive, SW480 rerep inconclusive, KB-V1 MDR tox inconclusive
O=C(COC(=O)c1ccccc1)Nc1ccc2[nH]c(=O)[nH]c2c1	MCF10A rereplic inconclusive, KB-V1 MDR tox inconclusive
Cc1cc(C(F)F)n2ncc(C(=O)NCc3ccc(F)cc3)c2n1	none
